This note sets out measurements from PubChem BioAssay (NCATS).

Records with an inconclusive call do not appear. Calls of active or inactive are those of the source. Unless noted, calls come from the whole dose curve; as a rule, active = well fitted curve in the direction sought with a large enough effect; inconclusive = small, poorly fitted or top-dose-only effect, or another doubt; inactive = no such curve, though single readings can be large; an effect the other way counts as inactive or inconclusive. Residues, ends and D or L forms follow the SMILES beside them. *: point of attachment. Cbz = O=C(OCc1ccccc1)*

Test [1] in a line: High Content Imaging Cell-Based qHTS for Inhibitors of the mTORC1 Signaling Pathway in MEF (Tsc2-/-, p53-/-) Cells (AID 2666).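 Note: percent of cells scored positive for phospho-rpS6 Ser235/236 immunostaining by imaging.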 Note: potency is the fitted concentration of half-maximal effect. In outline:
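Tsc2-/-, p53-/- MEFs (empty-vector stable) grown in DMEM + 10% FBS were exposed to compounds for 24 hrs at 37 degree Celsius, fixed, and stained with Alexa-488 anti-phospho-rpS6 Ser235/236 plus Hoechst. Imaging gave the percentage of positive cells per well.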
A general note: Quantitative high-throughput screening tests each substance at several concentrations.

Test [2] is described as follows: High Content Imaging Cell-Based qHTS for Inhibitors of the mTORC1 Signaling Pathway in MEF Cells (AID 2667). Note: potency is the fitted concentration of half-maximal effect. The method, boiled down:
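Tsc2-/-, p53-/- MEFs stably re-expressing WT Tsc2, grown in DMEM + 10% FBS, were treated with compounds for 24 hrs at 37 degree Celsius, fixed, and stained with Alexa-488 phospho-rpS6 Ser235/236 antibody plus Hoechst; results given as % positive cells.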

Test [3] can be described thus: Cytometry Cell-Based qHTS for Inhibitors of the mTORC1 Signaling Pathway in MEF cells (AID 2668). Note: potency is the fitted concentration of half-maximal effect. In outline: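 In MEFs grown in DMEM + 10% FBS, a 24 hrs compound exposure preceded imaging of phospho-rpS6 Ser235/236 by laser-scanning cytometry.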
Test [4] is described as follows: qHTS Validation Assay to Find Inhibitors of Chronic Active B-Cell Receptor Signaling (AID 485345; active = well fitted curve in the direction sought with a large enough effect in the main read-out, with a control signal flat, not every such curve was filed as active). In outline: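 Read-out: ratio of filter-corrected green (IkappaBalpha fusion) to red (native) luciferase signal in doxycycline-induced TMD8 cells after 4 h at 37C. Titration spanned 46 uM–3 nM; Data were normalised to basal cells and 10 uM MG-132 wells.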
In test [5] the target is DNA polymerase III PolC-type (Bacillus subtilis (strain 168)) (UniProt P13267). Nature of the test: qHTS Validation Assay for the Inhibitors of DNA Replication in Gram-Positive Bacteria (AID 485295). Note: potency is the fitted concentration of half-maximal effect. In outline: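 Inhibition of DNA synthesis by the reconstituted PolC holoenzyme, monitored through PicoGreen staining of dsDNA formed from ssM13Gori, dNTPs and NTPs, with compound preincubation and room-temperature reaction.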
DNA polymerase III PolC-type (Bacillus subtilis (strain 168)), sequence (P13267 whole entry, looked up): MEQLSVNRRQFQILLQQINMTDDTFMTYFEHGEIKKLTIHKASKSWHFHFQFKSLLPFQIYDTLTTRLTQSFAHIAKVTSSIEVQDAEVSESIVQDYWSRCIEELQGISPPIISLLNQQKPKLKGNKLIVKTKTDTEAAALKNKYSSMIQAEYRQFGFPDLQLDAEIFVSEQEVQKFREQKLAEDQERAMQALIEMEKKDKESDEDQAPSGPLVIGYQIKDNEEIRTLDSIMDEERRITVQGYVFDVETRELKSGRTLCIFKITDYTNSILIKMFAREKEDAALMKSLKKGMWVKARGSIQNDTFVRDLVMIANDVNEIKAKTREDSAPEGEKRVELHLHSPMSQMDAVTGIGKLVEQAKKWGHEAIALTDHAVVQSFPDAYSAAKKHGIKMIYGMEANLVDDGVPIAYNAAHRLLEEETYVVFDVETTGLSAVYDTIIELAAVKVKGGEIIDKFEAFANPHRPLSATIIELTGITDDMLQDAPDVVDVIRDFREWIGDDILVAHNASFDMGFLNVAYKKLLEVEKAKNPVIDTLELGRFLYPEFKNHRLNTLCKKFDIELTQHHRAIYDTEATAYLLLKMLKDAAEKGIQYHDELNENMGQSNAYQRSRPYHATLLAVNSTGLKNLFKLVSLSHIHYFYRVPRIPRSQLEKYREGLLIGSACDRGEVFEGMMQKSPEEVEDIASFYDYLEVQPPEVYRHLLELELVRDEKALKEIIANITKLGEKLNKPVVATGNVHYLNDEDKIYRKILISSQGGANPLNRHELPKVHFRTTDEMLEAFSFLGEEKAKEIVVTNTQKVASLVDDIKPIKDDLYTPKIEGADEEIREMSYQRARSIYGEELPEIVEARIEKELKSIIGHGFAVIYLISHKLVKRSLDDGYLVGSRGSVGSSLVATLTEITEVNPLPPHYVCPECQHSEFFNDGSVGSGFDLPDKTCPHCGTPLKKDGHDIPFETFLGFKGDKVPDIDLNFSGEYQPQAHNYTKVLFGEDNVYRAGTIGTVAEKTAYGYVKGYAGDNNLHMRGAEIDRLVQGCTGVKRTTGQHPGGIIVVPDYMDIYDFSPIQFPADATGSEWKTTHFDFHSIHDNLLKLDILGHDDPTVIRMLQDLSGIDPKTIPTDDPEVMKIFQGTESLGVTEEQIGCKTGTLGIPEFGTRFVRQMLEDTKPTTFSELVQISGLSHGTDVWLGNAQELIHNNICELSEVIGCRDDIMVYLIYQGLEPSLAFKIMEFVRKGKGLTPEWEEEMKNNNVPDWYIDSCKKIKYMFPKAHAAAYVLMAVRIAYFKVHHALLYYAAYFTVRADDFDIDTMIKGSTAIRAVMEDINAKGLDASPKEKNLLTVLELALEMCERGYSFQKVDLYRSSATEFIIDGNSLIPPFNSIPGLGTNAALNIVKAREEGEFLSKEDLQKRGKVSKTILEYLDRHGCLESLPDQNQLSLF

Test [6] concerns the target Tumor susceptibility gene 101 protein (Homo sapiens) (UniProt Q99816). Nature of the test: qHTS Validation Assay for Iinhibitors of HIV-1 Budding by Blocking the Interaction of PTAP/TSG101 (AID 485342; calls by dose curve). In outline: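 Compound wells held the Tsg101 binding domain (10 uM) and a FITC-conjugated PTAP peptide (50 nM) in buffer at pH 7.5 containing 0.15 M NaCl and 0.01% Tween 20; polarization was recorded after 20 min, r.t.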

Test [7] is described as follows: Validation screen for small molecules that induce DNA re-replication in MCF 10A normal breast cells (AID 463097). Note: nearly all actives have a fitted effect of over 60% in size. Note: potency is the fitted concentration of half-maximal effect. In outline: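 Following 48 hr compound incubation (37 C, 5% CO2), MCF 10A cells receive Hoechst for 40 min at 37 C. Nuclei are then scanned (excitation 405 nm, emission 500-530 nm) for total fluorescence intensity.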
Test [8] deals with Ubiquitin carboxyl-terminal hydrolase 2 (Homo sapiens) (UniProt O75604). As to the kind of experiment: qHTS Validation Assay for Inhibitors of Ubiquitin-specific Protease USP2a Using CHOP2 as the Reporter (AID 463106). The method, boiled down: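 Readout was coupled fluorescence (Ex 485/Em 531 nm), read 60 min after adding 25 nM final Ub-CHOP2 and 25 nM reporter substrate. Beforehand, 10 nM final USP2 core had 30 min at RT with compound in pH 8.0 buffer. Curves were fitted after normalization to NEM and flagged for artifacts using time-zero reads.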
Ubiquitin carboxyl-terminal hydrolase 2 (Homo sapiens), sequence (O75604 whole entry, looked up): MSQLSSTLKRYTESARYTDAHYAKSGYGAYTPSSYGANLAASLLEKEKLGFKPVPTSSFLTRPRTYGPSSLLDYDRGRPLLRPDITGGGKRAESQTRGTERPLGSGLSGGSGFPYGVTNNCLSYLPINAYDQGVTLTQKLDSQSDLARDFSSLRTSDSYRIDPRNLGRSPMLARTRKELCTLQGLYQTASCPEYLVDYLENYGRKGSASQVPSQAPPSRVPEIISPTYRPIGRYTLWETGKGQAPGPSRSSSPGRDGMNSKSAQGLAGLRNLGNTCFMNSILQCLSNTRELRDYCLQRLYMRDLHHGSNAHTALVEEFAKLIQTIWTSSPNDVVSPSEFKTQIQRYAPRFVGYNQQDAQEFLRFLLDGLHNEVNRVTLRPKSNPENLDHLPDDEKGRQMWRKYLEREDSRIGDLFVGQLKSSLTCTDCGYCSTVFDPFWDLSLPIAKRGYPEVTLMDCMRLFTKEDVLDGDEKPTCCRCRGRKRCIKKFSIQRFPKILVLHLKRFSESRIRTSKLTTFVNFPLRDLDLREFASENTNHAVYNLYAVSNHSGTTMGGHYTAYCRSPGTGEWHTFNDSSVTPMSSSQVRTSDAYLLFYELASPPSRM

Tumor susceptibility gene 101 protein (Homo sapiens), sequence (Q99816 whole entry, looked up, the tested form may be a part): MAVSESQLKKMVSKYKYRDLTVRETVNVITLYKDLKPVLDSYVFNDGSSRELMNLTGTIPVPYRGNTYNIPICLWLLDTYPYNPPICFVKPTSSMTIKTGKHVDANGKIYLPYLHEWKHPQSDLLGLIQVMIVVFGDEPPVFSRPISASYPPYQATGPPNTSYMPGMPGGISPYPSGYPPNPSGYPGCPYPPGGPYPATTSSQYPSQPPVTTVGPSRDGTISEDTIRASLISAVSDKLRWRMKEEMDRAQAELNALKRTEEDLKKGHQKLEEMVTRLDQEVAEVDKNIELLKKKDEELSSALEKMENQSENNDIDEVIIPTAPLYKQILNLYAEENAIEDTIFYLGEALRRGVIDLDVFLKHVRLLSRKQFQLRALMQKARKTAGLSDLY

Turning to `[N-]=[N+]=Nc1ccc(C(=O)CSC[C@H](NC(=O)CC[C@H](N)C(=O)O)C(=O)NCC(=O)O)cc1`, the Potency entry in test [1], in test [2] and in test [3] was “inactive” each time. Moreover, the compound was called inactive in test [4].
Consider `O=C1Nc2ccc(I)cc2/C1=C/c1cc(Br)c(O)c(Br)c1`, for which the Potency entry in test [1] and in test [2] was “inactive” in each case. In addition, in test [5], the Potency was 21.2 µM (active). In addition, the outcome in test [6] was inactive.
For the compound `CCC1(O)CC2CN(CCc3c([nH]c4ccccc34)[C@@](C(=O)OC)(c3cc4c(cc3OC)N(C)C3[C@]45CCN4CC=C[C@@](CC)([C@@H](OC(C)=O)[C@]3(O)C(=O)OC)[C@H]45)C2)C1` (some centres not stated), the Potency entry in test [1], in test [8] and in test [5] was “inactive” each time. Further, in test [7], the Potency was 0.0501 µM (active). In addition, the outcome in test [6] was inactive.
For the compound `O=C1NC(=O)c2cc(Nc3ccccc3)c(Nc3ccccc3)cc21`, the Potency result in test [1], in test [2], in test [3], in test [8] and in test [5] was “inactive” each time. In addition, the compound was called inactive in test [6].
In the case of `Cn1c(=O)[nH]c2ncn(C)c2c1=O`, the Potency entry in test [1], in test [2], in test [3], in test [7], in test [8] and in test [5] was “inactive” in each case. For the same compound, in test [4], the result was inactive.
With `COC(=O)[C@H](NC(=O)c1cc(-c2ccccc2)nc2ccccc12)c1ccccc1`, the Potency result in test [1], in test [2], in test [7], in test [8] and in test [5] was “inactive” each time. For the same compound, the compound was called inactive in test [6].
As to `CN(C)S(=O)(=O)c1ccc2c(c1)/C(=C/c1cc3c([nH]1)CCCC3)C(=O)N2`, the Potency entry in test [1], in test [2], in test [8] and in test [5] was “inactive” throughout. In test [6], the result was inactive.
Consider `CCCCCCN(CCCCCC)C(=O)Cc1c(-c2ccc(F)cc2)[nH]c2ccccc12`, for which the Potency result in test [1], in test [2], in test [7], in test [8] and in test [5] was “inactive” in each case. Also, the result in test [6] and in test [4] was inactive.
As to `C=C1C(=O)O[C@@H]2[C@H]3O[C@]3(C)CCC=C(C)CC[C@@H]12`, the Potency result in test [1], in test [2], in test [8] and in test [5] was “inactive” throughout. The Potency in test [7] was 14.1 µM (active). Moreover, the compound was classed as inactive in test [6].
For `CC(C)NC[C@H](O)COc1ccc(CC(N)=O)cc1`, the Potency result in test [1], in test [2], in test [3], in test [7], in test [8] and in test [5] was “inactive” each time. For the same compound, the compound was classed as inactive in test [4].
On to `Cc1cccc(C2CN(C)CCc3c2cc(O)c(O)c3Cl)c1` (configuration not stated), for which the Potency entry in test [1], in test [2], in test [7], in test [8] and in test [5] was “inactive” throughout. Besides, the compound was called inactive in test [6] and in test [4].
As to `CCCn1c(=O)c2[nH]c(C3CCCC3)nc2n(CCC)c1=O`, the Potency result in test [1], in test [2], in test [3], in test [8] and in test [5] was “inactive” each time. The compound was classed as inactive in test [6].
With `CCCc1c(OCCCOc2ccc(OCC(=O)O)cc2)ccc(C(C)=O)c1O`, the Potency result in test [1], in test [2], in test [7], in test [8] and in test [5] was “inactive” in each case. For the same compound, the compound was called inactive in test [6].
In the case of `O=C(O)/C=C/c1cnc[nH]1`, the Potency result in test [1], in test [2], in test [3], in test [7], in test [8] and in test [5] was “inactive” throughout. Moreover, the outcome in test [4] was inactive.
In the case of `c1ccc(CN2CCC3(CCCc4ccccc43)CC2)cc1`, the Potency entry in test [1], in test [2], in test [7], in test [8] and in test [5] was “inactive” throughout. The call in test [6] and in test [4] was inactive.
In the case of `COc1ccc(CCN(C)CCc2ccc(OC)c(OC)c2)cc1OC`, the Potency entry in test [1], in test [2], in test [7], in test [8] and in test [5] was “inactive” each time. Further, the outcome in test [6] and in test [4] was inactive.
On to `CC#CCOC(=O)c1c(C)nc2sc3c(c2c1N)CCC(O)C3` (configuration not stated), for which the Potency result in test [1], in test [2], in test [3], in test [8] and in test [5] was “inactive” in each case. Also, the outcome in test [6] and in test [4] was inactive.
Turning to `CC(C)[C@H](NC(=O)OCc1ccccc1)C(=O)N[C@H](C=O)Cc1ccccc1` (Cbz-Val-Phe-aldehyde), the Potency entry in test [1], in test [2], in test [3], in test [8] and in test [5] was “inactive” throughout. Also, the outcome in test [6] and in test [4] was inactive.
Turning to `O=C1Cc2c([nH]c3ccc(Br)cc23)-c2ccccc2N1`, the Potency entry in test [2], in test [8] and in test [5] was “inactive” throughout. In test [7], the Potency was 6.31 µM (active). For the same compound, in test [6], the compound was called inactive.
`COc1ccc(NC(=O)c2ccc(-c3ccc(-c4noc(C)n4)cc3C)cc2)cc1N1CCN(C)CC1`: the Potency in test [1] was 16.5 µM (active); in test [2] it was 5.85 µM (active); in test [7], 12.6 µM (active). Further, the Potency result in test [8] and in test [5] was “inactive” in each case. In addition, the outcome in test [6] was inactive.
As for `CC(=O)O[C@H]1Cc2ccccc2N(C(N)=O)c2ccccc21`, the Potency result in test [1], in test [2], in test [3], in test [8] and in test [5] was “inactive” each time. Further, in test [6], the result was inactive.
Consider `C=CCNc1ncnc2ccc(Br)cc12`, for which the Potency result in test [1], in test [2], in test [8] and in test [5] was “inactive” in each case. Besides, the compound was called inactive in test [6].
Regarding `O=C(O)C1=CCNCC1`, the Potency entry in test [1], in test [2], in test [7], in test [8] and in test [5] was “inactive” each time. In addition, in test [4], the result was inactive.
In the case of `S=C(S)N1CCCC1`, the Potency entry in test [8] and in test [5] was “inactive” throughout. The compound was classed as inactive in test [4].
Regarding `CC(C)NCC(O)COc1ccc(CC(N)=O)cc1` (configuration not stated), the Potency entry in test [1], in test [2], in test [7], in test [8] and in test [5] was “inactive” each time. Further, the compound was called inactive in test [6].
Turning to `COc1cc([C@@H]2c3cc4c(cc3[C@H](O)C3COC(=O)[C@@H]32)OCO4)cc(OC)c1OC` (some centres not stated), the Potency entry in test [1], in test [8] and in test [5] was “inactive” each time. Besides, the outcome in test [6] was inactive.
Turning to `c1ccc(C(NCCNC(c2ccccc2)c2ccccc2)c2ccccc2)cc1`, the Potency entry in test [1] and in test [8] was “inactive” each time. Also, the Potency in test [2] was 13.1 µM (active); in test [3], 18.5 µM (active). Further, in test [6], the compound was called inactive.
